# Experimental data as given in paper PMC7862700, “An all-to-all approach to the identification of sequence-specific readers for epigenetic DNA modifications on cytosine”.
# Assays:
# Test in all cases: DAPPL (digital affinity profiling via proximity ligation, sequencing); 10 mM Tris-HCl pH 7.5, 50 mM NaCl, 1 mM DTT, 4% glycerol, room temperature, 30 min; GST-TFs on glutathione beads, 16-mer random dsDNA library, 0.1% formaldehyde crosslink after washing; high values mean tight binding
# FEV = target: T1, FEV (Homo sapiens, UniProt Q99581 1-238); conditions: protein: recombinant; tags: N-terminal GST; dsDNA, one strand shown
# T1 sequence: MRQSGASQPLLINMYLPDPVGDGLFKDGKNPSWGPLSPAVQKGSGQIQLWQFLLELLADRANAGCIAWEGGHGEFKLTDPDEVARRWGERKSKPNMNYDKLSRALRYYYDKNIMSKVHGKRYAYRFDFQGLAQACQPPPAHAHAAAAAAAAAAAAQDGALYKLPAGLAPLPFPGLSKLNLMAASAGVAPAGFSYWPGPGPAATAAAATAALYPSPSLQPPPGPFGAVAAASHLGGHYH
# Summary of the method: (§1)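 Yeast served to express human transcription factors as GST fusions, which were then captured on glutathione beads and labelled with DNA barcodes. Pooled with a tag-only sample, they were incubated with 200 nmole of a 16-mer random double-stranded DNA library for 30 min at room temperature in Tris/NaCl/DTT/glycerol buffer, washed, crosslinked with 0.1% formaldehyde, ligated by proximity, amplified by PCR and sequenced. Dividing each hexamer's read frequency for a factor by its frequency for the tag-only sample gives the binding signal.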
# ETV5 = ETV5 (Homo sapiens, UniProt P41161 1-510); conditions: protein: recombinant; tags: N-terminal GST; dsDNA, one strand shown
# Summary of the method: as §1
# HSF1 = HSF1 (Homo sapiens, UniProt Q00613 1-529); conditions: protein: recombinant; tags: N-terminal GST; chain copies: 3; dsDNA, one strand shown
# Summary of the method: as §1
# SPIC = target: T2, SPIC (Homo sapiens, UniProt Q8N5J4 1-248); conditions: protein: recombinant; tags: N-terminal GST; dsDNA, one strand shown
# T2 sequence: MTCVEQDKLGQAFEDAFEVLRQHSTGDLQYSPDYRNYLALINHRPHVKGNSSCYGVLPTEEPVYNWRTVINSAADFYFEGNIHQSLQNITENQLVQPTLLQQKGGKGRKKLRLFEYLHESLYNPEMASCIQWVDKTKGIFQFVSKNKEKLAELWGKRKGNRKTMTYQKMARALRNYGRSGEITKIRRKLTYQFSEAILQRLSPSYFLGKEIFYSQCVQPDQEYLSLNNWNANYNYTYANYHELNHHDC
# Summary of the method: as §1
# ELF4 = ELF4 (Homo sapiens, UniProt Q99607 1-663); conditions: protein: recombinant; tags: N-terminal GST; dsDNA, one strand shown
# Summary of the method: as §1
# ELK4 = target: T3, ELK4 (Homo sapiens, UniProt P28324-2 1-405); conditions: protein: recombinant; tags: N-terminal GST; dsDNA, one strand shown
# T3 sequence: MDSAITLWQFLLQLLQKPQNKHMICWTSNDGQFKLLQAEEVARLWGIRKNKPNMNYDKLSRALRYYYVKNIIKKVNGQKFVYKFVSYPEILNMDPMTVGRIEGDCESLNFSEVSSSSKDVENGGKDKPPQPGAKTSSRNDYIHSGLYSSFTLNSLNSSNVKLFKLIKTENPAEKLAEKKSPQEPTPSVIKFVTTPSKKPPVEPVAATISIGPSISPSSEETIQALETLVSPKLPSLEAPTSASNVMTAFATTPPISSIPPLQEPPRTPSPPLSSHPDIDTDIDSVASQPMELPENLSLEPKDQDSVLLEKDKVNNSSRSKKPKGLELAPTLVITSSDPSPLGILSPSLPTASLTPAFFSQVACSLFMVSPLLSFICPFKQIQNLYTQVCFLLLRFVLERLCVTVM
# Summary of the method: as §1
# ETV2 = target: T4, ETV2 (Homo sapiens, UniProt O00321 1-342); conditions: protein: recombinant; tags: N-terminal GST; dsDNA, one strand shown
# T4 sequence: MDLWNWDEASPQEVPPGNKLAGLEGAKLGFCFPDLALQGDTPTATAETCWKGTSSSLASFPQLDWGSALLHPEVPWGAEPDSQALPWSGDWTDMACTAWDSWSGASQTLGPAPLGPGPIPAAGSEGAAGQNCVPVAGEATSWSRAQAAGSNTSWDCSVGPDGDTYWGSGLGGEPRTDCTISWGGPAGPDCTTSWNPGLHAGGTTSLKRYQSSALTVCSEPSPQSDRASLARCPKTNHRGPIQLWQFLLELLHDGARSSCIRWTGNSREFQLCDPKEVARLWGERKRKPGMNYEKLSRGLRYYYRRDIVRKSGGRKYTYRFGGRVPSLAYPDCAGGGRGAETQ
# Summary of the method: as §1
# ELF3 = target: T5, ELF3 (Homo sapiens, UniProt P78545 1-371); conditions: protein: recombinant; tags: N-terminal GST; dsDNA, one strand shown
# T5 sequence: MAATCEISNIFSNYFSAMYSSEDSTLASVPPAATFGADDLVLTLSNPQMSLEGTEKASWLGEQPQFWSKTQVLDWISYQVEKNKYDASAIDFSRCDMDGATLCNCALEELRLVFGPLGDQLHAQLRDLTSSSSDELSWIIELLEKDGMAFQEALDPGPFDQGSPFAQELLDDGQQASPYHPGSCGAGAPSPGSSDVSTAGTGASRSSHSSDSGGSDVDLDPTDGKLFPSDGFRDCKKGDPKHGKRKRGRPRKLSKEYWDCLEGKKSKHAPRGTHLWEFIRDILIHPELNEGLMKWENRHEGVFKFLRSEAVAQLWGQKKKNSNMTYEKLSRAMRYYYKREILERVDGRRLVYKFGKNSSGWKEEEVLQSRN
# Summary of the method: as §1
# ETV1 = ETV1 (Homo sapiens, UniProt P50549 1-477); conditions: protein: recombinant; tags: N-terminal GST; dsDNA, one strand shown
# Summary of the method: as §1
# ERF = target: T6, ERF (Homo sapiens, UniProt P50548 1-548); conditions: protein: recombinant; tags: N-terminal GST; dsDNA, one strand shown
# T6 sequence: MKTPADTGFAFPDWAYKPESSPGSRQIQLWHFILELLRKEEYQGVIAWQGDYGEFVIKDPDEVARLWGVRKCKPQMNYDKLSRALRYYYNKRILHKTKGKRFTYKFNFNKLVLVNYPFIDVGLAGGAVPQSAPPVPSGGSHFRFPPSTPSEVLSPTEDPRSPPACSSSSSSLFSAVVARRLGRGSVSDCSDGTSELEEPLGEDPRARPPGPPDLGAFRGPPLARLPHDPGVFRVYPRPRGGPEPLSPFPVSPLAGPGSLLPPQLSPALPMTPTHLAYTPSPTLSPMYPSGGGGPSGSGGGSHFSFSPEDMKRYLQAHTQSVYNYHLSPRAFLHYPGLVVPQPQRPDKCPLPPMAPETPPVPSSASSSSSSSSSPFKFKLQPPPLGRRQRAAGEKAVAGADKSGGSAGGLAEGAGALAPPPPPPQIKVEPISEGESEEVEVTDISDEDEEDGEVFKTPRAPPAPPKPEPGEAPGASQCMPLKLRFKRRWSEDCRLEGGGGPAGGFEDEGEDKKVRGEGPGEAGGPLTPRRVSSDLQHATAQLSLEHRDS
# Summary of the method: as §1
# ETV3L = target: T7, ETV3L (Homo sapiens, UniProt Q6ZN32 1-361); conditions: protein: recombinant; tags: N-terminal GST; dsDNA, one strand shown
# T7 sequence: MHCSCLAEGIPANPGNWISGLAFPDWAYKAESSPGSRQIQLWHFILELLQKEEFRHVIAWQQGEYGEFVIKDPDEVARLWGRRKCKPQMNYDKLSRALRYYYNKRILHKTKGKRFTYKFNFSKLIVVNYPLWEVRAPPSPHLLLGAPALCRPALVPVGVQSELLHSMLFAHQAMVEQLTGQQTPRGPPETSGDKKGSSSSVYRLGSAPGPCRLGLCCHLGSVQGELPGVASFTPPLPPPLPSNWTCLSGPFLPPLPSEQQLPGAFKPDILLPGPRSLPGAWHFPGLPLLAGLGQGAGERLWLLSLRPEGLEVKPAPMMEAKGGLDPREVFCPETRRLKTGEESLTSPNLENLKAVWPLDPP
# Summary of the method: as §1
# ETS2 = target: T8, ETS2 (Homo sapiens, UniProt P15036 1-469); conditions: protein: recombinant; tags: N-terminal GST; dsDNA, one strand shown
# T8 sequence: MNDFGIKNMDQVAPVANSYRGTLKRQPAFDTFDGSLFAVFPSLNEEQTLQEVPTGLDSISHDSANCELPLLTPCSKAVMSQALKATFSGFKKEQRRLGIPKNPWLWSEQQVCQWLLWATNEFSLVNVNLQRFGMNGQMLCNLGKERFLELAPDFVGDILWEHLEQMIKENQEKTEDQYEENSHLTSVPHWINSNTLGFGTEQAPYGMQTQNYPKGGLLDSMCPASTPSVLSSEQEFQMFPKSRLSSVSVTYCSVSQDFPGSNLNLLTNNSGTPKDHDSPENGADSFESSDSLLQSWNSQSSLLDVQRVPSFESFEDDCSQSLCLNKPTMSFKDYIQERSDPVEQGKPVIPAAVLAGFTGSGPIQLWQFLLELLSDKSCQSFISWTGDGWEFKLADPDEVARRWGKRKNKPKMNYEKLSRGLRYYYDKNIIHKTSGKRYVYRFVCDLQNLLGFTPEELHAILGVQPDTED
# Summary of the method: as §1
# SPDEF = target: T9, SPDEF (Homo sapiens, UniProt O95238 1-335); conditions: protein: recombinant; tags: N-terminal GST; dsDNA, one strand shown
# T9 sequence: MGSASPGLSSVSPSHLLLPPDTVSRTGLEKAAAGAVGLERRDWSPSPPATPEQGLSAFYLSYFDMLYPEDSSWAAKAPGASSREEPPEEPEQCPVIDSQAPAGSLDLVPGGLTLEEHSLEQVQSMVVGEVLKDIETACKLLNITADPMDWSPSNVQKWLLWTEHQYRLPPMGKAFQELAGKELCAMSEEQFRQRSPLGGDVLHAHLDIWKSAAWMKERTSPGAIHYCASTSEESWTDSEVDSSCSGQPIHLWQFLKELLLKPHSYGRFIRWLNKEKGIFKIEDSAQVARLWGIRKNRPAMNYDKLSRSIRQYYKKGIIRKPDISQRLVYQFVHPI
# Summary of the method: as §1
# ETV7 = target: T10, ETV7 (Homo sapiens, UniProt Q9Y603 1-341); conditions: protein: recombinant; tags: N-terminal GST; dsDNA, one strand shown
# T10 sequence: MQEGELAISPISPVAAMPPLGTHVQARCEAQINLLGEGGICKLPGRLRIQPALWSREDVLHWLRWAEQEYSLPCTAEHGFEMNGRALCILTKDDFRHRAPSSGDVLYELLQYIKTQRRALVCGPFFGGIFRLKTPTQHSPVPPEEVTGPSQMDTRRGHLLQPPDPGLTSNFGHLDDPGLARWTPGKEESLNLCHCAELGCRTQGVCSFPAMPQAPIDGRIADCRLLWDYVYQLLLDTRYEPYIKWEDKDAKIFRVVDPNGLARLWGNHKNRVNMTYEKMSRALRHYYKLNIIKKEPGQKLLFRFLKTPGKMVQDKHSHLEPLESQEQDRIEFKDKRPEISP
# Summary of the method: as §1
# ELF5 = target: T11, ELF5 (Homo sapiens, UniProt Q9UKW6-2 1-255); conditions: protein: recombinant; tags: N-terminal GST; dsDNA, one strand shown
# T11 sequence: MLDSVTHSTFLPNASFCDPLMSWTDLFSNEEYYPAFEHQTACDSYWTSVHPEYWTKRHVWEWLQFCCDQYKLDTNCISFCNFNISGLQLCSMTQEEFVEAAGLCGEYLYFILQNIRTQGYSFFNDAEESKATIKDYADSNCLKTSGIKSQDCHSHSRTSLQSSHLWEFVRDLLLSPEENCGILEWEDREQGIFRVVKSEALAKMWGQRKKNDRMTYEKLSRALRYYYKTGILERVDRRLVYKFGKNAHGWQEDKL
# Summary of the method: as §1
# ETV3 = target: T12, ETV3 (Homo sapiens, UniProt P41162-2 1-143); conditions: protein: recombinant; tags: N-terminal GST; dsDNA, one strand shown
# T12 sequence: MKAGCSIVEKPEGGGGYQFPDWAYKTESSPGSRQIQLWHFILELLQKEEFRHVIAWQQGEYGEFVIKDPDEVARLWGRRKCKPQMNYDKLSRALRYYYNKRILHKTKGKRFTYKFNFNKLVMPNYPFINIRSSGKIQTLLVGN
# Summary of the method: as §1
# ETV6 = ETV6 (Homo sapiens, UniProt P41212 1-452); conditions: protein: recombinant; tags: N-terminal GST; dsDNA, one strand shown
# Summary of the method: as §1
# ETV6, sequence (P41212 whole entry): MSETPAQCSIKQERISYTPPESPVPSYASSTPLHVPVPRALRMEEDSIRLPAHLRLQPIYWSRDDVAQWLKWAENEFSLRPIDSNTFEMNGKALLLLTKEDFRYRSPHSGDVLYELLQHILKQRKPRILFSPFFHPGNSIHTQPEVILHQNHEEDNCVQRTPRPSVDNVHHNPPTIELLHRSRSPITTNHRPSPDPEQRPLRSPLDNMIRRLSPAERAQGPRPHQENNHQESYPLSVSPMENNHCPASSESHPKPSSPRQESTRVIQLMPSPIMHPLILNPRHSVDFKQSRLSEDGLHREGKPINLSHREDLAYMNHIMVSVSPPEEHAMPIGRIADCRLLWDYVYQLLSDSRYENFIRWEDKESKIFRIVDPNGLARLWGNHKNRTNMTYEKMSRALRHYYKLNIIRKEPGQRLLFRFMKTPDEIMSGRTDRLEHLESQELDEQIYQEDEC
# ETV5, sequence (P41161 whole entry): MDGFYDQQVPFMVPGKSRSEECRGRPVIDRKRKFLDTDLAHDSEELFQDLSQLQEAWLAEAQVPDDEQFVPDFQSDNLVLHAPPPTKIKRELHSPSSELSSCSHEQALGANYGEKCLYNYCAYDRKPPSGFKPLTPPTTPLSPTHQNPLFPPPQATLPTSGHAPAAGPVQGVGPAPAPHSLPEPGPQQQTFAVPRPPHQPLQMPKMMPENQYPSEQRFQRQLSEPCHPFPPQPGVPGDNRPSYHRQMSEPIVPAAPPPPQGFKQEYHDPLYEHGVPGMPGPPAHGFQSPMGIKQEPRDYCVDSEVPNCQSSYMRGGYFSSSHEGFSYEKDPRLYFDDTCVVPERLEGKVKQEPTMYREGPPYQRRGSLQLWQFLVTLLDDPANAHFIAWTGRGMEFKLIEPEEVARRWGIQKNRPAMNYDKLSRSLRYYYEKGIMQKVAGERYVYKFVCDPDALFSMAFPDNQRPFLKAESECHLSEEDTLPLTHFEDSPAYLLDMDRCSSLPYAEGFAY
# ETV1, sequence (P50549 whole entry): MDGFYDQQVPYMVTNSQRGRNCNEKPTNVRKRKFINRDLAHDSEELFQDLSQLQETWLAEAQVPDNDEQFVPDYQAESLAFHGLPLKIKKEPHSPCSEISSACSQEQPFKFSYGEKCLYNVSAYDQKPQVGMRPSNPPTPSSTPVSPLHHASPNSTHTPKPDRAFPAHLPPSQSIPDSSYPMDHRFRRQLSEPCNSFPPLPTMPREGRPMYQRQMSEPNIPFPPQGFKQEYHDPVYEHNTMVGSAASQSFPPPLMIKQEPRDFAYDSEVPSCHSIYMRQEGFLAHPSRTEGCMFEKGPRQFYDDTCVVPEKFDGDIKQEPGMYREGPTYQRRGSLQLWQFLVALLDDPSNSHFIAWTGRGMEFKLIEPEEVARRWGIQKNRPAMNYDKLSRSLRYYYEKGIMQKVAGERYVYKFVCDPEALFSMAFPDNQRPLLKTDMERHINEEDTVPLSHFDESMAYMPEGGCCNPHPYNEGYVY
# ELF4, sequence (Q99607 whole entry): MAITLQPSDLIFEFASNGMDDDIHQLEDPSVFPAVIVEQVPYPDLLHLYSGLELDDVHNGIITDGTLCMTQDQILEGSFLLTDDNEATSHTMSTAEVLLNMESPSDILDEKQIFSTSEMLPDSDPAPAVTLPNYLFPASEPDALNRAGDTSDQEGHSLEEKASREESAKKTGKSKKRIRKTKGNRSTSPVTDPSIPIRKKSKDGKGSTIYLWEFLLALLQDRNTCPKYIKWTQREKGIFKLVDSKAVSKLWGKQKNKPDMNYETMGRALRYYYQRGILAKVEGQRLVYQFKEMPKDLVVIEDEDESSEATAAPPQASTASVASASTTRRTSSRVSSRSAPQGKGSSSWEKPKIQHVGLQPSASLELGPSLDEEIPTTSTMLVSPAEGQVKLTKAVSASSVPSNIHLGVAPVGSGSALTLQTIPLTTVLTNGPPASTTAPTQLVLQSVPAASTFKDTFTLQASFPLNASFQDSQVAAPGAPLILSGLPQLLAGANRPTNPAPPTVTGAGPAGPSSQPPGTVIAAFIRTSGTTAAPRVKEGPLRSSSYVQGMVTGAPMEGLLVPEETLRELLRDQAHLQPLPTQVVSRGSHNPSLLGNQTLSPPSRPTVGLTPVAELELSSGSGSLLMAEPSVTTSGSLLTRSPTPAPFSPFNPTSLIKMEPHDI
# HSF1, sequence (Q00613 whole entry): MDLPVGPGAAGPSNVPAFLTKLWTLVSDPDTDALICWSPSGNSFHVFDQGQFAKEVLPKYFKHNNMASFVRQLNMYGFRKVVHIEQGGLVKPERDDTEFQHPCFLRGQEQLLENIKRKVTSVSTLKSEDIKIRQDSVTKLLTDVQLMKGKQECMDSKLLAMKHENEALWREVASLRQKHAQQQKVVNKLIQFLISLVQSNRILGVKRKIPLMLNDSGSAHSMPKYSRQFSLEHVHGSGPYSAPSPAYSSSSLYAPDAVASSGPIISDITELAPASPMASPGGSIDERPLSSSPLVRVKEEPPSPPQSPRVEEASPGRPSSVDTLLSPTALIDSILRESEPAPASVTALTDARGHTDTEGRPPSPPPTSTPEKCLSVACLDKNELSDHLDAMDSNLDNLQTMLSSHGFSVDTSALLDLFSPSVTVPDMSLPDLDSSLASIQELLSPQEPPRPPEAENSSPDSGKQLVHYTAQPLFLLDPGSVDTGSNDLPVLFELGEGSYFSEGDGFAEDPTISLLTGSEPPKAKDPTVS
Sequence,binding signal (FEV),binding signal (ETV5),binding signal (HSF1),binding signal (SPIC),binding signal (ELF4),binding signal (ELK4),binding signal (ETV2),binding signal (ELF3),binding signal (ETV1),binding signal (ERF),binding signal (ETV3L),binding signal (ETS2),binding signal (SPDEF),binding signal (ETV7),binding signal (ELF5),binding signal (ETV3),binding signal (ETV6)
CACGAA,"1.09 fold enrichment (6-mer frequency, TF over GST control)","1.1 fold enrichment (6-mer frequency, TF over GST control)","1.39 fold enrichment (6-mer frequency, TF over GST control)","1.12 fold enrichment (6-mer frequency, TF over GST control)","1.2 fold enrichment (6-mer frequency, TF over GST control)","1.3 fold enrichment (6-mer frequency, TF over GST control)","1.18 fold enrichment (6-mer frequency, TF over GST control)","1.07 fold enrichment (6-mer frequency, TF over GST control)","1.14 fold enrichment (6-mer frequency, TF over GST control)","1.18 fold enrichment (6-mer frequency, TF over GST control)","1.01 fold enrichment (6-mer frequency, TF over GST control)","1.12 fold enrichment (6-mer frequency, TF over GST control)","1.08 fold enrichment (6-mer frequency, TF over GST control)","1.16 fold enrichment (6-mer frequency, TF over GST control)","1.02 fold enrichment (6-mer frequency, TF over GST control)","1.05 fold enrichment (6-mer frequency, TF over GST control)","1.07 fold enrichment (6-mer frequency, TF over GST control)"
GATGCC,"1.41 fold enrichment (6-mer frequency, TF over GST control)","1.46 fold enrichment (6-mer frequency, TF over GST control)","1.08 fold enrichment (6-mer frequency, TF over GST control)","1.22 fold enrichment (6-mer frequency, TF over GST control)","1.31 fold enrichment (6-mer frequency, TF over GST control)","1.42 fold enrichment (6-mer frequency, TF over GST control)","1.28 fold enrichment (6-mer frequency, TF over GST control)","1.4 fold enrichment (6-mer frequency, TF over GST control)","1.36 fold enrichment (6-mer frequency, TF over GST control)","1.36 fold enrichment (6-mer frequency, TF over GST control)","1.39 fold enrichment (6-mer frequency, TF over GST control)","1.33 fold enrichment (6-mer frequency, TF over GST control)","1.52 fold enrichment (6-mer frequency, TF over GST control)","1.27 fold enrichment (6-mer frequency, TF over GST control)","1.35 fold enrichment (6-mer frequency, TF over GST control)","1.39 fold enrichment (6-mer frequency, TF over GST control)","1.32 fold enrichment (6-mer frequency, TF over GST control)"
